Only some compounds are listed: those with a hit (about 3.3% of all), similar ones and a draw of the others.
Vaccinia mCherry: qHTS for Stage-Specific Inhibitors of Vaccinia Orthopoxvirus: mCherry Reporter Primary qHTS | Vaccinia virus mCherry reporter infection, fluorescence | Potency, µM (highest dose often 36.5 µM), without a hit: at the top dose activity change, negative = inhibition, hits mostly inhibitors | hit rate 0.63% among 310,000 | AID 720579, 2013; calls by dose curve; tested in A549 cells; also: nearly all actives have a fitted effect of over 35% in size
HCV inh: qHTS Assay for Inhibitors of Hepatitis C Virus (HCV) | Huh7.5.1 HCVcc-Cre infection, luciferase reporter, 44 h | Potency, µM (highest dose often 41.8 µM), inactives show top-dose activity change, negative = inhibition, most hits filed as inhibitors | hit rate 3.4% among 340,000 | AID 651820, 2012; active = well fitted inhibition curve with a large enough effect; inconclusive = small, poorly fitted or top-dose-only effect, or another doubt; inactive = no such curve, though single readings can be large or run the other way
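After 44 h co-culture of compound, cells and HCVcc-Cre (~0.5 moi), substrate is added for 15 min at room temperature and luciferase measured over 15 sec. Cells were seeded at 1,000/well and pre-cultured 4 h.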
Vaccinia Venus: qHTS for Stage-Specific Inhibitors of Vaccinia Orthopoxvirus: Venus Reporter Primary qHTS; Vaccinia virus Venus reporter expression, fluorescence; Potency, µM (titrated, usually from 36.5 µM), inactives show top-dose activity change, negative = inhibition, hits mostly inhibitors; hit rate 0.46% among 330,000; AID 720580, 2013; calls by dose curve; tested in A549 cells; also: nearly all actives have a fitted effect of over 30% in size
Numbers without * were called inactive; i = inactive; ? = inconclusive; / = no result shown; [ ] = remark or other dose. % is scaled to controls: 0 for no effect and ±100 for the full control effect; potency is read from the fitted curve at half-maximal effect.

SMILES | Vaccinia mCherry | HCV inh | Vaccinia Venus
COc1cccc(-c2nc(CS(=O)CC(=O)N3CCN(c4cccc(C(F)(F)F)c4)CC3)c(C)o2)c1 (stereo not drawn) | ? | / | -28%
COc1ccccc1NS(=O)(=O)c1cccc(C(=O)N/N=C/c2ccc3c(c2)OCCO3)c1 | -15% | 3% | -14%
c1ccc(C(CN2CCOCC2)c2ccccc2)cc1 | / | 17% | /
COc1cccc(N2CCN(c3ncnc4c3cnn4-c3ccc(C)cc3C)CC2)c1 | 14µM* | 3.5µM* | ?
N#CC1=C(SCC(=O)NC2CC2)NC(=O)C(C#N)C12CCCCC2 (stereo not drawn) | i | 16% | -4%
Cc1nn2c(N3CCCC3)cc(C(C)C)nc2c1-c1ccccc1 | / | 14µM* | /
O=C(COC(=O)c1ccc2ncsc2c1)NC(=O)C1CCCCC1 | -9% | / | -14%
C1=Nc2ccccc2/C1=C/c1c[nH]c2ccccc12 | -17% | / | 21%
CN(c1ccc(C(=O)N2CCN(Cc3ccccc3)CC2)cc1)S(=O)(=O)c1ccc(Cl)cc1 | -5% | 10µM* | -21%
C=C1C(=O)O[C@@H]2[C@H]3O[C@]3(C)CC/C=C(\C)CC[C@@H]12 | i | -11% | -13%
COc1cc2nc(NC3CCN(C)CC3)nc(NC3CCN(C)CC3)c2cc1OC | -7% | / | -20%
CN(C)CCNC(=O)c1ccc2c(c1)N(Cc1c(F)cccc1Cl)C(=O)c1ccccc1S2 | -7% | / | -25%
CC1Cc2nc(SCC(=O)NCc3ccccc3)n(Cc3ccccc3)c(=O)c2S1 (stereo not drawn) | -23% | ? | -4%
CC(C)N(Cc1nc(-c2ccccc2)no1)C(=O)c1ccc(Cl)cc1 | i | ? | -13%
CCC(C(=O)NCc1cccc(Br)c1)n1nc(C)c2c(C)n(-c3ccccc3)nc2c1=O (stereo not drawn) | -21% | / | -14%
CCOc1cc(/C=C2\CN(C)C/C(=C\c3ccc(O)c(OCC)c3)C2=O)ccc1O | ? | 22µM* | ?
CNCC/C=C1/c2ccccc2CSc2ccccc21 | ? | 10µM* | ?
Nc1c(N=Nc2ccc([N+](=O)[O-])cc2)c(S(=O)(=O)O)cc2cc(S(=O)(=O)O)c(/C=C/c3ccccc3)c(O)c12 | ? | / | -9%
COc1ccc(/C=C2/SC(=O)N(CCC(=O)Nc3ccc(C)cc3)C2=O)cc1OC | / | 4% | /
Cc1ccc(C(=O)N2CCN(S(=O)(=O)N3CCCCCC3)CC2)cc1 | -23% | 18% | -12%
COc1ccc(N(CC(C)C)S(=O)(=O)c2nnc(NC(=O)c3ccco3)s2)cc1 | 0%[7.34 µM] | 13% | 0%[7.34 µM]
CCOc1cc(/C=C\[N+](=O)[O-])ccc1OCC(=O)Nc1ccccc1C | -13% | 11µM* | ?
CC(=O)Cc1cc(O)c2ccccc2c1OC(=O)c1ccccc1 | ? | -7% | 2%
COc1ccc(NC(=O)/C(Cl)=C(/Cl)S(=O)Cc2ccc(Cl)cc2)cn1 (stereo not drawn) | 5.6µM* | 7.9µM* | 7.9µM*
CC1Cc2ccccc2N1C(=O)CSc1nnc2c(n1)[nH]c1ccccc12 (stereo not drawn) | / | -5% | -5%
SMILES | Vaccinia mCherry | HCV inh | Vaccinia Venus
CC(=O)c1cc(C(=O)c2ccccc2)sc1Nc1ccccc1 | -34% | 13µM* | ?
Oc1ccccc1/C=N/NC(=S)NCCc1ccccc1 | ? | 11µM* | -19%
Cc1ccccc1C(=O)N1CCN(c2ccc(NC(=O)c3ccc4c(c3)OCCO4)cc2)CC1 | ? | 8.9µM* | -24%
CCOc1ccc(/C=C(\C(=O)O)c2ccc(S(=O)(=O)N3CCCCC3)s2)cc1OC | i | -2% | -9%
Cc1ccccc1-c1nc(CN2CCC(C(=O)NCCc3ccccc3)CC2)c(C)o1 | -14% | / | -7%
COc1cc(OC)cc(C(=O)Nc2sc3c(c2C(N)=O)CCC3)c1 | ? | 2µM* | ?
Cc1ccc(NS(=O)(=O)c2cccc(C(=O)NC3CCN(Cc4ccccc4)CC3)c2)c(C)c1 | / | 14µM* | /
COc1ccc(CCNc2nc(SCc3ccc(F)cc3)nc3ccccc23)cc1OC | -22% | / | -24%
COc1ccc(N2CCN(CCCNC(=O)c3nnc(Cc4ccccc4Cl)o3)CC2)cc1 | -10% | / | -11%
CCN(CC)CCCNC(=S)N1CCN(c2nc(-c3ccc(F)cc3)cs2)CC1 | i | 4µM* | ?
COC(=O)c1sc2cc(C(F)(F)F)cnc2c1-c1cccnc1 | / | 0.56µM* | /
O=C(Nc1nc(-c2nc3ccccc3s2)cs1)c1ccc(S(=O)(=O)N2CCOCC2)cc1 | ? | 11µM* | ?
Cc1cccc(C)c1NC(=O)CN1CCN(C(=O)CNC(=O)Cc2cccc3ccccc23)CC1 | i | / | -21%
COc1ccc(-n2cc(C(=O)NCc3ccc(Cl)cc3)c3ccccc3c2=O)cc1 | -19% | / | -16%
Cc1cc(Nc2cccc(F)c2)nc(NCc2ccccc2)n1 | 13µM* | ? | ?
CCOc1ccccc1OCCC(=O)OCC(=O)Nc1c(C)nn(-c2ccccc2)c1C | -23% | 32% | -9%
Cc1cnc(C)c(-c2cccc3c2OC(CNC(=O)C2(c4ccc(Cl)cc4)CC2)C3)n1 (stereo not drawn) | -10% | / | -5%
CN1CCN(C(=O)C2CCN(S(=O)(=O)c3cnc[nH]3)CC2)CC1 | i | 12% | -8%
CCOc1cccc2cc(-c3nnc(NCc4ccco4)s3)c(=O)oc12 | -33% | -22% | -24%
CCOc1cccc2sc(Cl)nc12 | -7% | 27% | -20%

High-throughput results: PubChem BioAssay, National Center for Advancing Translational Sciences (NCATS)
